Experimental data reported in PubChem BioAssay.
The source made the active and inactive calls. The rule behind the calls is not given here.

target: Pantothenate synthetase (Mycobacterium tuberculosis (strain ATCC 25618 / H37Rv)) (UniProt P9WIL5); experiment: Coupled enzyme confirmation of inhibitors against recombinant Mtb PanC (AID 375); details: coupled enzyme assay; at 10 µM, active compounds read high;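 note: 0% = full reaction with vehicle and 100% = no enzyme background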
Sequence (P9WIL5 whole entry, looked up): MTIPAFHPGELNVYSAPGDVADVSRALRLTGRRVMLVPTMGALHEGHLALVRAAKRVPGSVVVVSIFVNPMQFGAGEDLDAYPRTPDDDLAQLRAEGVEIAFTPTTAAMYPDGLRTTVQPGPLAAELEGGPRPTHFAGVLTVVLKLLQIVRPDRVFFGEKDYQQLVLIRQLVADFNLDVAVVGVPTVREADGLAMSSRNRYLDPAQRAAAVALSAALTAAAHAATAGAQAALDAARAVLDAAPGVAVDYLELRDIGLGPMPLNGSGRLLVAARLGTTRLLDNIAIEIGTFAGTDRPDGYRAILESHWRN

Row | SMILES | inhibition
1 | Cc1ccc(S(=O)(=O)N2CCN(C(=O)CN3C(=O)NC4(CCOc5ccccc54)C3=O)CC2)cc1 (stereo not drawn) | 2% (inactive)
2 | CCCCN(Cc1cc2cc(OC)ccc2[nH]c1=O)C(=O)COc1ccccc1 | 2% (inactive)
3 | CC(=O)Nc1ccc(Cc2ccncc2)cc1 | 0% (inactive)
4 | N#Cc1nc(COc2ccc(Br)cc2)oc1N1CCCC1 | 16% (inactive)
5 | CCOCCCNC(=O)CN1CCN(Cc2ccccc2C)C1=O | 5% (inactive)
6 | COc1cc2c(C#N)c(N3CCOCC3)nc(N)c2c(N)n1 | 0% (inactive)
7 | CC(NS(=O)(=O)c1ccccc1)C(c1cccs1)N1CCN(C)CC1 (stereo not drawn) | 4% (inactive)
8 | O=C(COn1nnc2ccc(C(F)(F)F)cc21)Nc1nnc(-c2ccccc2)o1 | 0% (inactive)
9 | Cc1ccc(C)c(-n2c(Cc3cc(=O)[nH]c(=O)[nH]3)nnc2SCC(=O)NCc2ccco2)c1 | 0% (inactive)
10 | COc1ccc(N(C)C(=O)CCS(=O)(=O)c2cccc3nonc23)cc1 | 1% (inactive)
11 | O=C(CSc1nnnn1-c1ccccc1Cl)Nc1ccc2c(c1)OCCO2 | 8% (inactive)
12 | O=C(OCc1ccccc1F)c1ccc2c(c1)OCCO2 | 3% (inactive)
13 | COc1ccc(OC)c(S(=O)(=O)Nc2ccc(C(N)=O)cc2)c1 | 0% (inactive)
14 | CC1CCCC(C)N1C(=O)CSc1nnc(-c2cccs2)o1 (stereo not drawn) | 1% (inactive)
15 | CN(CC(=O)N1CCN(c2ccc(F)cc2)CC1)S(=O)(=O)c1ccc(F)cc1 | 0% (inactive)
16 | CCOC(=O)/C=C(\C)Sc1cc(=O)oc2ccccc12 | 6% (inactive)
17 | Cn1nnnc1SCC(=O)NC1CCCCC1 | 0% (inactive)
18 | COc1cccc(C(c2nnnn2CCc2ccccc2)N2CCN(c3ccccc3)CC2)c1OC (stereo not drawn) | 0% (inactive)
19 | Clc1ccc2c(c1)C(N1CCNCC1)=Nc1ccccc1O2 | 8% (inactive)
20 | CC1Cc2nc(SCC(=O)Nc3ccc(F)cc3F)n(C)c(=O)c2S1 (stereo not drawn) | 0% (inactive)
21 | COc1ccc(-c2nc(CSCC(=O)N3CCc4ccccc4C3)c(C)o2)cc1OC | 0% (inactive)
22 | O=C(O)c1cc(/C=N\O)ccc1OCc1ccccc1 | 3% (inactive)
23 | CC1CN=C(N(C(=O)Nc2ccccc2)c2ccc(S(=O)(=O)N3CCOCC3)cc2)S1 (stereo not drawn) | 0% (inactive)
